“And” between values parts separate entries of the source, which are not always exact repeats. Equal entries are not always repeated. Out of some 5,500 compounds screened, about 2,000 (36%) were called active. Not shown: some 18% with an inconclusive outcome. Cut-off read from the data, not from the text of the source: active = normalized growth mostly below about 0.91 (no sharp cut-off); inconclusive = no clear call, values can overlap the other calls; inactive = mostly above about 0.92. The list shows a part of the results.
Assay: chemical genetic growth profiling, strain panel (AID 1159580);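 note: tested at 20 µM; growth read once vehicle control cultures reached saturation at 30 °C; 1 = growth at the plate median or of vehicle wells; lower values mean less growth of the strain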
Conditions: S. cerevisiae deletion strains, growth OD

Measured: normalized growth

CC(=O)OCC(=O)[C@@]1(O)CCC2C3CCC4=CC(=O)CC[C@]4(C)C3[C@@H](O)C[C@@]21C (stereo partly drawn)
inactive: locus YAL013W, strain DEP1, active compounds read low 1.01 | locus YAL021C, strain ccr4, active compounds read low 1.03 | locus YAL026C, strain drs2, active compounds read low 1.02 | locus YAL030W, strain snc1, active compounds read low 1.04 | locus YBL061C, strain skt5, active compounds read low 1.03 | locus YBR009C, strain hhf1, active compounds read low 0.99 | locus YBR021W, strain FUR4, active compounds read low 0.999 | locus YBR023C, strain chs3, active compounds read low 1.02 | locus YBR171W, strain sec66, active compounds read low 1.04 | locus YBR229C, strain ROT2, active compounds read low 1 | locus YBR231C, strain swc5, active compounds read low 0.999 | locus YBR279W, strain paf1, active compounds read low 1.01 | locus YCL011C, strain gbp2, active compounds read low 1.01 | locus YCL016C, strain dcc1, active compounds read low 1.04 | locus YCL029C, strain bik1, active compounds read low 1 | locus YCL069W, strain vba3, active compounds read low 1 | locus YCR088W, strain abp1, active compounds read low 1.02 | locus YDL005C, strain med2, active compounds read low 1.01 | locus YDL035C, strain GPR1, active compounds read low 1.01 | locus YDL040C, strain nat1, active compounds read low 1.01 | locus YDL074C, strain BRE1, active compounds read low 1.01 | locus YDL101C, strain DUN1, active compounds read low 1.01 | locus YDL134C, strain PPH21, active compounds read low 1.01 | locus YDL185W, strain tfp1, active compounds read low 1.01 | locus YDL192W, strain arf1, active compounds read low 1 | locus YDR001C, strain nth1, active compounds read low 1.01 | locus YDR069C, strain doa4, active compounds read low 1.04 | locus YDR101C, strain arx1, active compounds read low 0.994 | locus YDR137W, strain rgp1, active compounds read low 1.05 | locus YDR150W, strain NUM1, active compounds read low 1.01 | locus YDR159W, strain sac3, active compounds read low 0.997 | locus YDR162C, strain NBP2, active compounds read low 1.01 | locus YDR195W, strain ref2 1.02 | locus YDR297W, strain sur2, active compounds read low 0.997 | locus YDR318W, strain mcm21, active compounds read low 0.998 | locus YDR334W, strain swr1, active compounds read low 1.01 | locus YDR335W, strain msn5, active compounds read low 1.02 | locus YDR388W, active compounds read low 1 | locus YDR392W, strain spt3, active compounds read low 1.04 | locus YDR502C, strain sam2, active compounds read low 0.996 | locus YEL003W, strain gim4, active compounds read low 1.01 | locus YEL037C, strain rad23, active compounds read low 1.02 | locus YEL061C, strain CIN8 (second series), active compounds read low 1.01 | locus YEL061C, strain CIN8, active compounds read low 1.01 | locus YER015W, strain faa2, active compounds read low 1.01 | locus YER016W, strain bim1, active compounds read low 1.05 | locus YER110C, active compounds read low 0.998 | locus YER111C, strain swi4, active compounds read low 1.01 | locus YER155C, strain BEM2 (second series), active compounds read low 1.02 | locus YER155C, strain BEM2, active compounds read low 1.01 | locus YER167W, strain BCK2, active compounds read low 1.01 | locus YFR010W, strain ubp6, active compounds read low 0.984 | locus YGL078C, strain dbp3, active compounds read low 0.99 | locus YGL086W, strain mad1, active compounds read low 1.01 | locus YGL167C, strain pmr1, active compounds read low 1.02 | locus YGL173C, strain kem1, active compounds read low 1.02 | locus YGL227W, strain vid30, active compounds read low 1.01 | locus YGL240W, strain doc1, active compounds read low 1 | locus YGL248W, strain PDE1, active compounds read low 1 | locus YGL253W, strain hxk2, active compounds read low 1.02 | locus YGR135W, strain pre9, active compounds read low 0.986 | locus YGR252W, strain gcn5, active compounds read low 0.947 | locus YHR013C, strain ard1, active compounds read low 1.04 | locus YHR027C, strain rpn1, active compounds read low 1.03 | locus YHR030C, strain SLT2, active compounds read low 1.01 and 0.978 | locus YHR079C, strain IRE1 (second series), active compounds read low 1 | locus YHR079C, strain IRE1, active compounds read low 0.976 | locus YHR094C, strain hxt1, active compounds read low 0.995 | locus YHR129C, strain ARP1, active compounds read low 1.01 | locus YHR142W, strain chs7, active compounds read low 1.03 | locus YHR200W, strain rpn10, active compounds read low 1 | locus YIL066C, strain RNR3, active compounds read low 1.01 | locus YIL073C, strain SPO22, active compounds read low 1.04 | locus YIL125W, strain kgd1, active compounds read low 0.996 | locus YIR030C, strain dcg1, active compounds read low 1 | locus YJL092W, strain hpr5, active compounds read low 1.02 | locus YJL095W, strain BCK1 (second series), active compounds read low 1.03 | locus YJL095W, strain BCK1, active compounds read low 1.01 and 0.971 | locus YJL115W, strain asf1, active compounds read low 1.01 | locus YJL129C, strain trk1, active compounds read low 1.04 | locus YJL134W, strain LCB3, active compounds read low 1.01 | locus YJL154C, strain vps35, active compounds read low 1.01 | locus YJL164C, strain tpk1, active compounds read low 1.01 | locus YJL166W, strain qcr8, active compounds read low 1.01 | locus YJL168C, strain set2, active compounds read low 0.993 | locus YJL187C, strain SWE1 (second series), active compounds read low 1 | locus YJL187C, strain SWE1, active compounds read low 1.01 | locus YJR043C, strain POL32, active compounds read low 1.02 | locus YJR066W, strain TOR1, active compounds read low 0.931 | locus YKL009W, strain mrt4, active compounds read low 1.01 | locus YKL068W, active compounds read low 0.997 | locus YKL085W, strain MDH1 (second series), active compounds read low 1 | locus YKL085W, strain MDH1, active compounds read low 1 | locus YKL160W, strain elf1, active compounds read low 1.04 | locus YKR001C, strain vps1, active compounds read low 0.997 | locus YKR026C, strain gcn3, active compounds read low 1 | locus YKR091W, strain srl3, active compounds read low 1.01 | locus YLL001W, strain dnm1, active compounds read low 1.01 | locus YLL026W, active compounds read low 1.01 | locus YLL041C, strain sdh2, active compounds read low 1.03 | locus YLR027C, strain aat2, active compounds read low 1.02 | locus YLR039C, strain RIC1, active compounds read low 1.02 | locus YLR058C, strain SHM2, active compounds read low 0.996 | locus YLR102C, strain apc9, active compounds read low 0.995 | locus YLR113W, strain HOG1, active compounds read low 0.992 | locus YLR221C, strain rsa3, active compounds read low 0.985 | locus YLR258W, strain gsy2, active compounds read low 1.03 | locus YLR262C, strain YPT6 (second series), active compounds read low 1 | locus YLR262C, strain YPT6, active compounds read low 1.04 | locus YLR268W, strain sec22, active compounds read low 0.998 | locus YLR320W, strain mms22, active compounds read low 1 | locus YLR330W, strain CHS5, active compounds read low 1.01 | locus YLR342W, strain FKS1 (second series), active compounds read low 0.998 | locus YLR342W, strain FKS1, active compounds read low 1.02 | locus YLR357W, strain rsc2, active compounds read low 1.03 | locus YLR370C, strain arc18, active compounds read low 1.02 | locus YLR371W, strain rom2, active compounds read low 0.994 | locus YLR384C, strain iki3, active compounds read low 1.02 | locus YLR418C, strain cdc73, active compounds read low 0.994 | locus YML016C, strain PPZ1, active compounds read low 1 | locus YML032C, strain rad52, active compounds read low 1 | locus YML120C, strain ndi1, active compounds read low 1 | locus YML124C, strain tub3, active compounds read low 0.998 | locus YMR058W, strain fet3, active compounds read low 1.03 | locus YMR078C, strain ctf18, active compounds read low 1 | locus YMR125W, strain sto1, active compounds read low 1.03 | locus YMR129W, active compounds read low 1.02 | locus YMR205C, strain PFK2, active compounds read low 1.03 | locus YMR223W, strain ubp8, active compounds read low 0.98 | locus YMR231W, strain pep5, active compounds read low 1.02 | locus YMR307W, strain GAS1, active compounds read low 0.984 | locus YNL067W, strain RPL9B, active compounds read low 1.01 | locus YNL071W, strain lat1, active compounds read low 1 | locus YNL183C, strain NPR1, active compounds read low 0.954 | locus YNL209W, strain ssb2, active compounds read low 1.02 | locus YNL233W, strain BNI4, active compounds read low 1 | locus YNL248C, strain rpa49, active compounds read low 1.03 | locus YNL250W, strain rad50, active compounds read low 0.982 | locus YNL271C, strain bni1, active compounds read low 0.993 | locus YNL298W, strain CLA4, active compounds read low 0.995 | locus YNL307C, strain MCK1, active compounds read low 1 | locus YNL322C, strain KRE1 (second series), active compounds read low 1.04 | locus YNR049C, strain mso1, active compounds read low 1.02 | locus YNR052C, strain pop2, active compounds read low 0.996 | locus YOL012C, strain htz1 0.732 | locus YOL147C, strain pex11, active compounds read low 0.992 | locus YOR001W, strain rrp6, active compounds read low 0.986 | locus YOR061W, strain CKA2, active compounds read low 1.01 | locus YOR069W, strain VPS5, active compounds read low 1.01 | locus YOR070C, strain gyp1, active compounds read low 1.03 | locus YOR080W, strain dia2, active compounds read low 1.02 | locus YOR083W, strain WHI5, active compounds read low 1.05 | locus YOR106W, strain vam3, active compounds read low 1.05 | locus YOR136W, strain idh2, active compounds read low 0.994 | locus YOR144C, strain elg1, active compounds read low 0.997 | locus YOR184W, strain ser1, active compounds read low 1 | locus YOR231W, strain MKK1, active compounds read low 0.992 | locus YOR265W, strain rbl2, active compounds read low 1 | locus YOR270C, strain vph1, active compounds read low 1.03 | locus YOR290C, strain snf2, active compounds read low 1.06 | locus YOR316C, strain cot1, active compounds read low 0.995 | locus YPL051W, strain arl3, active compounds read low 1 | locus YPL055C, strain LGE1, active compounds read low 1 | locus YPL078C, strain atp4, active compounds read low 1.04 | locus YPL106C, strain sse1, active compounds read low 1.04 | locus YPL240C, strain hsp82, active compounds read low 1.01 | locus YPL241C, strain CIN2, active compounds read low 1.01 | locus YPL256C, strain CLN2, active compounds read low 0.968 | locus YPR119W, strain clb2, active compounds read low 0.999 | locus YPR141C, strain kar3, active compounds read low 1.01 | locus YPR163C, strain tif3, active compounds read low 1 | locus YPR167C, strain met16, active compounds read low 1 | strain wtn01, active compounds read low 0.997
